Measured values from PubChem BioAssay (NCATS).
Where “and” joins values, the source holds several entries; their conditions need not be identical. Equal entries are not always repeated. Results filed as inconclusive are left out. Where a call stands in place of a potency, no number is given. Some compounds were tested as several samples or in several runs, with calls that do not always agree. Calls of active or inactive are those of the source. Unless noted, calls come from the whole dose curve; as a rule, active = well fitted curve in the direction sought with a large enough effect; inconclusive = small, poorly fitted or top-dose-only effect, or another doubt; inactive = no such curve, though single readings can be large; an effect the other way counts as inactive or inconclusive.

How the values were obtained:
[1] = molecular target: Protein phosphatase 1D (Homo sapiens) (UniProt O15297); assay: Rhodamine-PBP qHTS Assay for Modulators of WT P53-Induced Phosphatase 1 (WIP1) (AID 1347425)
Sequence of Protein phosphatase 1D (Homo sapiens) (O15297 whole entry, looked up): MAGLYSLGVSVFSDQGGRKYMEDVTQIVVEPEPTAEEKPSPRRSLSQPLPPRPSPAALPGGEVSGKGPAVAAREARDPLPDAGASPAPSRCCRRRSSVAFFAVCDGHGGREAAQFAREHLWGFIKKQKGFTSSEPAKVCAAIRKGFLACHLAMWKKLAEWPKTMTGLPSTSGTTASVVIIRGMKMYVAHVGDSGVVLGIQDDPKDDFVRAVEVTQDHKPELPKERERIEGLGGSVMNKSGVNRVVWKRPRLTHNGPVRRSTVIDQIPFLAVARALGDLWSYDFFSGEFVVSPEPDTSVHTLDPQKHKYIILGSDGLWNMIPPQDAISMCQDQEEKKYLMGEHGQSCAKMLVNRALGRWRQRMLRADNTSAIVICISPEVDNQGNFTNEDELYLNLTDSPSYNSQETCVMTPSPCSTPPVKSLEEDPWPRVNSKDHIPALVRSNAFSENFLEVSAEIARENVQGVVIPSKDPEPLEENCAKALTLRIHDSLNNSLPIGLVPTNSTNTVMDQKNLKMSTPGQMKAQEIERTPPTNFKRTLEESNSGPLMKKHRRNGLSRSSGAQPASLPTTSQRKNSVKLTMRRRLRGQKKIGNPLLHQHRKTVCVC
Method in brief: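 5 nM WIP1 + 10 uM Rh-PBP, 50 mM Tris pH 7.5, 30 mM MgCl2, 1 mM TCEP, 0.1 mM EGTA, BSA; cpds pinned, 1 hr RT; + 10 uM phosphopeptide; fluorescence 1-min reads x 11 min; delta = f1 - f0.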

[2] = Validation qHTS assay for inhibitors of Activation Induced Cytidine Deaminase (AID): UDG Counterscreen signal (AID 1347427)
Method in brief: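 Counterscreen read of UDG activity (2 U/mL, 4/3x) in the FRET deamination format with AID (1 uM, 4/3x), DJC20/DJC23 substrates (250 nM, 4x), 4 h at room temperature. NaOH stop, fluorescence at 560 ex/665 em.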

[3] = molecular target: Single-stranded DNA cytosine deaminase (Homo sapiens) (UniProt Q9GZX7); assay: Validation qHTS assay for inhibitors of Activation Induced Cytidine Deaminase (AID): AID signal (AID 1347429)
Sequence of Single-stranded DNA cytosine deaminase (Homo sapiens) (Q9GZX7 whole entry, looked up): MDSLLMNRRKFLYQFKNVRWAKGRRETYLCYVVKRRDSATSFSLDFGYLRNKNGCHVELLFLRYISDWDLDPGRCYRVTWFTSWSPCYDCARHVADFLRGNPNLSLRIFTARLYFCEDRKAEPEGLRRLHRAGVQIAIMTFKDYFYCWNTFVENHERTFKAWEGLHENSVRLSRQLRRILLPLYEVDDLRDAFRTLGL
Method in brief: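 AID and UDG were combined and compounds added at final up to 114 uM, then DJC20/DJC23 FRET substrate was added for 4 hr at room temperature. NaOH was then added for 30 min before fluorescence was read at 540/590 nm.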

[4] = Primary qHTS for inhibitors of La Crosse Virus (LACV) - induced cell death in SH-SY5Y cells (AID 1508616);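 note: top concentration of the series differs between compounds; higher means more rescue of cells from virus-induced death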
Method in brief: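 Luminescent ATP readout (ATPLite 1step, 5 min room temperature) measured rescue from LACV-induced death after 6 days of infection at 0.01 MOI; normalized to infected DMSO wells and uninfected DMSO wells.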

[5] = Primary qHTS for small molecule stabilizers of the endoplasmic reticulum resident proteome: Secreted ER Calcium Modulated Protein (SERCaMP) assay (AID 1508630)
Method in brief: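 GLuc-SERCaMP-expressing SH-SY5Y cells, pretreated 16 h with compound, are challenged with thapsigargin to empty ER calcium stores; after 4 h, coelenterazine is added directly to the medium and luminescence is imaged.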

Papain (Carica papaya) = Papain (Carica papaya) (UniProt P00784); assay: Primary qHTS assay for inhibitors of the protease papain (AID 1645873);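 note: papain turnover of Z-FR-AMC read as the AMC fluorescence gain over 10 min; series mostly up to about 50 µM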
Sequence of Papain (Carica papaya) (P00784 whole entry, looked up, the tested form may be a part): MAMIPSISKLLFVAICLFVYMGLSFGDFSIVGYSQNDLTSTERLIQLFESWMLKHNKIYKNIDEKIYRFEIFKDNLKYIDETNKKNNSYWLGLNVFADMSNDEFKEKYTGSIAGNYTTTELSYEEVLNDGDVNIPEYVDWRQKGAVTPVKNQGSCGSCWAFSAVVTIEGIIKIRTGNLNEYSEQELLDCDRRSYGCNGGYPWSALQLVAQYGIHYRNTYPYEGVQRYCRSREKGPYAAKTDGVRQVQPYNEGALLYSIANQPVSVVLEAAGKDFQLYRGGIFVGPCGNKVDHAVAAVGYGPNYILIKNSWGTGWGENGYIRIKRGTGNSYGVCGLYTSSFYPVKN

[6] = Primary qHTS for inhibitors of nuclear receptor binding SET domain protein 2 (NSD2) in an isogenic RCH-ACV NSD2 p.E1099K mutant (9B) (AID 1645876); note: nearly all actives have a fitted effect of over 70% in size; note: potency is the fitted concentration of half-maximal effect
[7] = Primary qHTS for inhibitors of nuclear receptor binding SET domain protein 2 (NSD2) in an RCH-ACV wild type WT cells (2C) (AID 1645877); note: nearly all actives have a fitted effect of over 70% in size; note: potency is the fitted concentration of half-maximal effect
[8] = molecular target: Calcium and integrin-binding protein 1 (Homo sapiens) (UniProt Q99828); assay: Primary qHTS for Identification of Calcium Integrin Binding Protein 1 (CIB1) Competitor (AID 1508620);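 note: GST tagged CIB1 binding a fluorescein labelled alphaIIb integrin peptide tracer; top concentration of the series differs between compounds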
Sequence of Calcium and integrin-binding protein 1 (Homo sapiens) (Q99828 whole entry, looked up): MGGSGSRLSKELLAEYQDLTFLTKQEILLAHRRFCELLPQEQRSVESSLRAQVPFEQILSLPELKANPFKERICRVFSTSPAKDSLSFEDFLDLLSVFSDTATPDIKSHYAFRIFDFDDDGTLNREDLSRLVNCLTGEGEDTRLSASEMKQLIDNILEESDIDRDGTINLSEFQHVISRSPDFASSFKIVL
Method in brief: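 Fluorescence polarization competition: CIB1-GST (1 uM final) preincubated with compound 15 min at room temperature, then FITC-labeled alphaIIb peptide (100 nM final) added for another 15 min. Polarization read at Ex 480/Em 540.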

[9] = A High-Content qHTS Against Drug Library for the Identification of Small Molecules that Inhibit DYT1 Early Onset Primary Dystonia-Associated Cell Pathology (AID 1645839; calls by dose curve; note: potency is the fitted concentration of half-maximal effect)
Method in brief: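 Readout: %pathology, the punctate EGFP-TorsinA distribution from imaging, as the primary channel and cell count as the toxicity counterscreen. HEK293 Flp-In cells expressing delE TorsinA were induced with tetracycline and treated with compound for 48 h.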

[10] = molecular target: Cytochrome P450 2C9 (Homo sapiens) (UniProt P11712); assay: Cytochrome P450 family 2 subfamily C member 9 (CYP2C9) small molecule antagonists: luciferase biochemical (cell-free) qHTS assay (AID 1645842; active = well fitted curve in the direction sought with a large enough effect in the repeat runs; an effect the other way counts as inactive or inconclusive; note: nearly all actives have a fitted effect of over 55% in size; note: potency is the fitted concentration of half-maximal effect)
Sequence of Cytochrome P450 2C9 (Homo sapiens) (P11712 whole entry, looked up): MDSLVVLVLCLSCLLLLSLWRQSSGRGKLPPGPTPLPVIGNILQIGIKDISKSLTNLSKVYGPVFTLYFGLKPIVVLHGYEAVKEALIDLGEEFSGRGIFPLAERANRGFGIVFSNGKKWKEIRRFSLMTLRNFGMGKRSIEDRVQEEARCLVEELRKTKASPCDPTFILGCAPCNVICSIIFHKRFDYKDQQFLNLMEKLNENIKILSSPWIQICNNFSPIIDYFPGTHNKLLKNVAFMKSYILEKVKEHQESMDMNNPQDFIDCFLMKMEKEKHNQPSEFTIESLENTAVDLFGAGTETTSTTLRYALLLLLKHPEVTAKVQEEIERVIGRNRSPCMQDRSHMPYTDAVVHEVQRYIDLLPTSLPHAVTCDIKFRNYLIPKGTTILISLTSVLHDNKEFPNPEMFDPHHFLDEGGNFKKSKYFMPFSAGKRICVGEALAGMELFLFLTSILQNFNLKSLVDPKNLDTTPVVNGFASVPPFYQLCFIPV
Method in brief: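 Luminescence, after 20 min with luciferin detection reagent, reflected CYP2C9 turnover during a 1 h NADPH-driven reaction at 37C. Enzyme-substrate mix contained 0.4% bovine serum albumin and was preincubated with compound 10 min at room temperature.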

[11] = molecular target: Cytochrome P450 2D6 (Homo sapiens) (UniProt P10635); assay: Cytochrome P450 family 2 subfamily D member 6 (CYP2D6) small molecule antagonists: luciferase biochemical (cell-free) qHTS assay (AID 1645840; active = well fitted curve in the direction sought with a large enough effect in the repeat runs; an effect the other way counts as inactive or inconclusive; note: series mostly up to about 57 µM; nearly all actives have a fitted effect of over 55% in size)
Sequence of Cytochrome P450 2D6 (Homo sapiens) (P10635 whole entry, looked up): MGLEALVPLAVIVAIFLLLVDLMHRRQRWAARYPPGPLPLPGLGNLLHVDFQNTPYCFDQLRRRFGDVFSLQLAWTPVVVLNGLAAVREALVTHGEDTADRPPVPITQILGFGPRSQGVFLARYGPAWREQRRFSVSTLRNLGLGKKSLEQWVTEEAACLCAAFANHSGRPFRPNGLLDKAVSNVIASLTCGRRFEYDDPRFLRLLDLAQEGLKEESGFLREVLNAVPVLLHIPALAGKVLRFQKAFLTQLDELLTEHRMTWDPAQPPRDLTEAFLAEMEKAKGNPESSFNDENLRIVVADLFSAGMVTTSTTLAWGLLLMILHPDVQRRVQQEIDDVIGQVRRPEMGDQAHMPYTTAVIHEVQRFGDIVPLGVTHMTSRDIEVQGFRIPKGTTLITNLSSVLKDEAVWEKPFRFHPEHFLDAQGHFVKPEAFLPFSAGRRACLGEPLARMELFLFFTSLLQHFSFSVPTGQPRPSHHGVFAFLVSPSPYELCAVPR
Method in brief: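 P450-Glo luminescent screen: recombinant CYP2D6 enzyme–proluciferin substrate mix preincubated with compound 10 min at room temperature, then NADPH regeneration added for 1 h at room temperature. Detection reagent added for 20 min; luciferin light read as relative luminescence units.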

[12] = molecular target: Calcium and integrin-binding protein 1 (Homo sapiens) (UniProt Q99828); assay: Validation qHTS for Identification of Calcium Integrin Binding protein 1 (CIB1) Competitor (AID 1508618)
Method in brief: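 Displacement of FITC-alphaIIb peptide (100 nM) from CIB1-GST (1 uM) is monitored by polarization in quantitative HTS format; buffer carries 5 mM CaCl2 and 125 mM NaCl at pH 7.4, incubations are at room temperature.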

[13] = Counterscreen qHTS for small molecule stabilizers of the endoplasmic reticulum resident proteome: GLuc-NoTag assay (AID 1508627);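 note: SH-SY5Y cells given compound then 100 nM thapsigargin to empty ER calcium; series mostly up to about 76 µM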
Method in brief: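 SH-SY5Y cells stably expressing constitutively secreted GLuc (no SERCaMP tag) were pre-incubated 5 h, treated with compound for 19 h, then 100 nM thapsigargin for 4 h at 37C; medium GLuc read by coelenterazine luminescence.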

[14] = Confirmatory qHTS for small molecule stabilizers of the endoplasmic reticulum resident proteome: Secreted ER Calcium Modulated Protein (SERCaMP) assay (AID 1508628); note: nearly all actives have a fitted effect of over 40% in size; note: potency is the fitted concentration of half-maximal effect
Method in brief: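 We seeded SH-SY5Y-GLuc-SERCaMP cells, added compounds (three concentrations in the primary run, eleven up to 76.6 uM in confirmation), incubated 16 h, depleted ER calcium with thapsigargin, and read luciferase 4 h later.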

[15] = Cell Viability qHTS for small molecule stabilizers of the endoplasmic reticulum resident proteome (AID 1508629); conditions: cell viability counter-screen, 100 nM thapsigargin for final 4 h;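 note: human SH-SY5Y neuroblastoma cells carrying the GLuc-SERCaMP reporter; compound exposure about 46 h in total before the viability read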

SMILES | outcome [1] | outcome [2] | Potency [3] | outcome [4] | Potency [5] | outcome (Papain (Carica papaya)) | Potency [6] | Potency [7] | Potency [8] | Potency [9] | Potency [10] | Potency [11] | outcome [12] | Potency [13] | Potency [14] | max response [15]
COC(=O)[C@@H]1[C@H]2C[C@H]3c4[nH]c5ccccc5c4CCN3C[C@@H]2CC[C@@H]1O | inactive | inactive | inactive | inactive | inactive | inactive | inactive | inactive | – | – | – | – | – | – | – | –
CC[C@]1(O)C[C@@H]2CN(CCc3c([nH]c4ccccc34)[C@@](C(=O)OC)(c3cc4c(cc3OC)N(C)[C@H]3[C@@](O)(C(=O)OC)[C@H](OC(C)=O)[C@]5(CC)C=CCN6CC[C@]43[C@@H]65)C2)C1 | inactive | – | – | inactive | inactive | – | 33.5 nM (active) and 84.1 nM (active) and 57.8 nM (active) | 26.6 nM (active) and 53.1 nM (active) and 36.5 nM (active) | inactive | inactive | inactive | – | – | – | – | –
CC(=O)CCCCn1c(=O)c2c(ncn2C)n(C)c1=O | inactive | inactive | inactive | inactive | inactive | inactive | inactive | inactive | – | inactive | inactive | inactive | – | – | – | –
COc1ccccc1N1CCN(CCCNc2cc(=O)n(C)c(=O)n2C)CC1 | inactive | inactive | inactive | inactive | inactive | inactive | inactive | inactive | inactive | inactive | inactive | – | inactive | – | – | –
CC/C(=C(\c1ccccc1)c1ccc(OCCN(C)C)cc1)c1ccccc1 | inactive | inactive | inactive | inactive | inactive | inactive | inactive | 17.1 µM (active) | – | 11.2 µM (active) | – | – | – | – | – | –
NCCS | inactive | inactive | inactive | inactive | inactive | inactive | inactive | inactive | inactive | inactive | inactive | inactive | inactive | – | – | –
O=C(O)Cc1cccc2ccccc12 | inactive | – | – | inactive | – | – | inactive | inactive | inactive | inactive | inactive | inactive | – | – | – | –
CC1=C(/C=C/C(C)=C/C=C/C(C)=C/C(=O)Nc2ccc(O)cc2)C(C)(C)CCC1 | inactive | inactive | inactive | inactive | inactive | inactive | 1.88 µM (active) and 2.95 µM (active) | 1.88 µM (active) and 2.95 µM (active) | inactive | – | 2.75 µM (active) | – | inactive | inactive | inactive and 31.6 µM (active) | 14.9% (inactive)
O=C(O)c1cc(-c2ccccc2)nc2ccccc12 | inactive | – | – | inactive | inactive | – | inactive | inactive | – | inactive | 27 µM (active) and inactive | inactive | – | – | – | –
C[N+](C)(C)CCCCCC[N+](C)(C)C | inactive | inactive | inactive | inactive | inactive | inactive | inactive | inactive | inactive | inactive | inactive | inactive | inactive | – | – | –
